# Test results from PubChem BioAssay AID652054 (National Center for Advancing Translational Sciences (NCATS), 2013).
# In all, about 360,000 compounds went through this assay and about 9,100 (2.5%) were called active. Inconclusive results (about 4%) are left out. The entries come from a sample that favours actives as a whole. Values without a mark were called inactive. No stated cut-off is given here; in the data, active means max response below about -50%; inconclusive means no clear call, values can overlap the other calls; inactive means above that.
# Target: D(3) dopamine receptor (Homo sapiens) (UniProt P35462)
# Sequence (P35462 whole entry, looked up): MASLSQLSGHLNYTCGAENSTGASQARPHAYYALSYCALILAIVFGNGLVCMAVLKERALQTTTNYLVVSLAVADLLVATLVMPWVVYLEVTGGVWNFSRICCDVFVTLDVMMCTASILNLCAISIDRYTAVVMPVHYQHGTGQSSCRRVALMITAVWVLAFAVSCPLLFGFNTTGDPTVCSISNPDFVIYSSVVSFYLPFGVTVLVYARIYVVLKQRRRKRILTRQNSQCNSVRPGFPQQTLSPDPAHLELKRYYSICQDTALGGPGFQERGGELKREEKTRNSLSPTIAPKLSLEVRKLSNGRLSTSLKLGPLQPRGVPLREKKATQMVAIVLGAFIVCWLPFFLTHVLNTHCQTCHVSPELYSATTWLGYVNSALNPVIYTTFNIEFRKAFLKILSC
# Assay: qHTS of D3 Dopamine Receptor Antagonist: qHTS
# Settings: D3R cells, DiscoveRx beta-arrestin luminescence, antagonist mode; active compounds read low
# Outline: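 Cells expressing the human receptor were seeded at 1500 cells/well, incubated overnight at 37 degrees C in 5% CO2, then exposed to library compounds with dopamine controls for 90 minutes at 37 degrees C before luminescent detection.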
# On the % scale 0 is the no-effect control and ±100 the full control effect.
row,Structure (SMILES),"max response, negative = inhibition"
1,CCOC(=O)[C@]12CCC=C1N(CCC1=CCCCC1)C(=O)[C@H](CC(=O)NCc1ccc(C)o1)C2,16.1%
2,COc1ccccc1/C=C/C=N/NC(=O)CN1CCN(Cc2ccccc2)CC1,-17.6%
3,Cc1cccc(N(CC(O)CN(C)C)S(=O)(=O)c2ccccc2)c1 (stereo not given),0.407%
4,Cc1noc(C)c1-c1ccc(C(=O)NCc2ccncc2)c2occc12,-3.57%
5,Cc1nccn1-c1ccc(NC(=O)[C@H]2O[C@@H](n3ccc(=O)[nH]c3=O)[C@H](O)[C@@H]2O)cc1,23.4%
6,Cc1ccc(-c2nc(CS(=O)CC(=O)NC3CCCC3)c(C)o2)cc1 (stereo not given),12.9%
7,Cc1cc(C)cc(C(=O)NC(=S)Nc2ccc3[nH]c(=O)[nH]c3c2)c1,-10.1%
8,CCC1Nc2ncnc(N3CCN(c4ccccc4)CC3)c2N(Cc2ccc(Cl)cc2)C1=O (stereo not given),-73.8% (active)
9,O=C1Cc2ccccc2Sc2ccc(Cl)cc21,-51% (active)
10,CC(=O)N1Cc2cc(C(=O)NCc3cccc(F)c3)nc(-c3cccc(C4=CCCCC4)c3)c2[C@H]1CCO,40.6%
11,C=CCn1c2c(c3ccccc31)CCC2,-10.5%
12,CCOC(=O)C1CCN(C(=O)c2ccccc2N(C)S(=O)(=O)c2ccccc2)CC1,-4.73%
13,Cc1ccc(/C=N\n2c(-c3ccccc3)n[nH]c2=S)s1,-72.1% (active)
14,Cc1cc(=O)oc(C)c1C(=O)NC1CC(C)(C)NC(C)(C)C1,-75.7% (active)
15,O=C(CSc1ccc(Cl)cc1)NC1CC1,20.3%
16,CCOC(=O)C(NC(C)=O)C(=O)Nc1ccc(OC)cc1 (stereo not given),-11.9%
17,CC(C)(O)C#Cc1ccc(CNC[C@H]2O[C@@H](n3cnc4c(=O)[nH]c(N)nc43)[C@H](O)[C@@H]2O)s1,14.7%
18,COc1cccc(CC2(CO)CCCN(Cc3nc(-c4cccs4)oc3C)C2)c1 (stereo not given),-116% (active)
19,CCc1nc2ccc(C(=O)NCCNC(C)=O)cn2c1N(CC)Cc1cccc(Br)c1,48.8%
20,CC(C)NC(=O)Nc1ccc2c(c1)C(=O)N([C@H](C)CO)C[C@H](C)[C@@H](CN(C)Cc1ccc(C(F)(F)F)cc1)OCCCC[C@@H](C)O2,-28.7%
21,CCc1ccc(OC2(C)CCN(CCOc3ccc(C)cc3)C2)cc1 (stereo not given),-75% (active)
22,CSc1ncnc2c1ncn2CCCNCC(C)c1ccccc1 (stereo not given),1.7%
23,COc1ccc([C@H]2CC(=O)C=C(c3ccc(CO)cc3)C2)cc1,3.98%
24,C[C@@H]1CN([C@@H](C)CO)C(=O)c2cc(Br)cnc2O[C@@H]1CN(C)C(=O)C1CCCCC1,22.5%
25,N#Cc1cccc(NC(=O)C2CCCN(C(=O)c3ccc(Cl)cc3)C2)c1 (stereo not given),0.782%
26,O=C(O)c1ccc([N+](=O)[O-])cc1Sc1ccsc1,-56.7% (active)
27,CO[C@@H]1CN(C)C(=O)c2cc(NC(=O)C3CC3)ccc2OC[C@H](C)N(C(=O)CN2CCOCC2)C[C@@H]1C,-4.53%
28,O=C(N1CCCCC1)N1CCN(C(=O)N2CCCCC2)CC1,-20.6%

row,Structure (SMILES),"max response, negative = inhibition"
1,O=C1CCC(C(=O)OCC(=O)Nc2ccc(OC(F)F)cc2)=NN1,12.8%
2,COc1ccc2cc1Oc1ccc(cc1)C[C@H]1c3cc(c(OC)cc3CCN1C)Oc1c(O)c(OC)cc3c1[C@H](C2)N(C)CC3,-18.7%
3,Cc1cc(C)n2c(Nc3c(C)cccc3C)c(CCc3ccccc3)nc2n1,18.8%
4,CSc1ccc(CN2CCC2(C)C(=O)Nc2ccc(C)c(O)c2)cc1 (stereo not given),51.8%
5,CCC(c1nc2ccccc2[nH]1)n1c(=O)c(-c2cccs2)nc2ccccc21 (stereo not given),-19.2%
6,COC(=O)c1ccc2nc(-c3ccc(OC)c(OC)c3)c(Cc3ccccc3)n2c1,1.12%
7,CCC(=O)N1Cc2cc(C(=O)NCc3cccc(F)c3)nc(-c3cccc(C4=CCCC4)c3)c2[C@H]1CCO,-8.57%
8,CC1(C(=O)NCc2cccc3ccccc23)CCN1Cc1ccc(-c2ccccc2)o1 (stereo not given),34.9%
9,COc1ccc(NS(=O)(=O)c2ccc(Oc3c(C#N)cccc3C#N)cc2)cc1,0.938%
10,CCOc1ccc(C2/C(=C(/O)c3ccc4c(c3)CC(C)O4)C(=O)C(=O)N2CCCn2ccnc2)cc1 (stereo not given),-12.2%
11,CCCC/C=C/c1cccc2nncn12,11.2%
12,C[C@@H]1CC2=C(C(=O)OC(C)(C)O2)[C@@H](C2CC2)O1,20%
13,CCC(=O)N1CCC(C)(C(=O)Nc2cc(OC)c(OC)c(OC)c2)C1 (stereo not given),16.4%
14,S=c1[nH]nc(-c2cccs2)n1/N=C/c1cn(-c2ccccc2)nc1-c1ccc(Cl)cc1,-16%
15,CCCCc1nc2ccc(F)cc2cc1C,20.6%
16,CC(C)Cc1nc(Nc2ccc(S(=O)(=O)N3CCCC3)cc2)c2nnn(Cc3ccccc3)c2n1,-27.2%
17,Cc1ccccc1CN1CCN(C(=O)c2cccc(F)c2)CC1,-63.6% (active)
18,CN1CCN(c2ccc3c(c2)OC[C@H](Cc2ccccc2)NS3(=O)=O)CC1,-23%
19,COc1cc(C(O)c2nc(-c3cnn(C)c3)cs2)ccc1F (stereo not given),-2.22%
20,NC(Cc1ccc(F)cc1)c1csc(Nc2nncc3ccccc23)n1 (stereo not given),7.2%
21,CSC1=NN(c2ccccc2)CN(c2ccccc2)N1C,-6.6%
22,Cc1ccc(F)c(S(=O)(=O)NC(=O)C2(C)CCN2C(=O)c2ccco2)c1 (stereo not given),0%
23,CC1(C)Cc2ccccc2-c2[nH]c(=S)[nH]c(=O)c21,-54.5% (active)
24,O=C(NCc1cccnc1)c1cc(C2CCCCN2C(=O)CCc2ccccc2)on1 (stereo not given),-10.2%
25,N#Cc1ccc(C(C(=O)NCc2ccccc2)n2c(=O)c(-c3ccco3)nc3ccccc32)cc1 (stereo not given),-4.27%
26,C#Cc1ccc(NC(=O)C2(C)CCN2C(=O)Cc2ccc(-c3ccccc3)cc2)cc1 (stereo not given),4.18%
27,Cc1ccc(CN2CCN(/N=C/c3ccco3)CC2)c(C)c1,-78.6% (active)
